Compounds with a hit are over-represented: about 2.4% of the library has one in this group of screens.
D2 PAM-1 = D2 dopamine receptor (human) potentiation; P14416; HEK293 T-REx D2, calcium flux, EC20 dopamine potentiation; potentiation, % at 10 µM; actives 0.34% (n = 340,000); AID 485347;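 active means potentiation over 3 SD above the plate norm, cut at about 30% in these data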
Target sequence (P14416 whole entry, looked up): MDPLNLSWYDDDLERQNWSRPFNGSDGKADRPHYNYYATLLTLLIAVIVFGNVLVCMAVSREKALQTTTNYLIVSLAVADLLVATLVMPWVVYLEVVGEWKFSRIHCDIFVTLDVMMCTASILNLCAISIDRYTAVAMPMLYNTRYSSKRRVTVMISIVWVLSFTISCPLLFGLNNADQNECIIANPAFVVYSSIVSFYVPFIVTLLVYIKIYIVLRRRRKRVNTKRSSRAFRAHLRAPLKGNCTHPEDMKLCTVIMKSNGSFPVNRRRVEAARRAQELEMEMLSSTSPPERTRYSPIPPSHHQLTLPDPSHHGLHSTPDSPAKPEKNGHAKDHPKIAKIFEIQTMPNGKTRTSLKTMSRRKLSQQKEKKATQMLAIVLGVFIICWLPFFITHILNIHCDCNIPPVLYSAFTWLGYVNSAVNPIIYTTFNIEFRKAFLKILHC
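Tetracycline-induced Hek293 Trex D2 cells, force-coupled to calcium, loaded with no-wash calcium dye. Compound added with 180 s kinetic read for agonism, then EC20 dopamine and a further 180 s read for potentiation.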
D2 antag = antagonists of human D2 dopamine receptor; inhibition, % at 10 µM; P14416; HEK293 TREx D2 cells, calcium flux, dopamine EC80; actives 2% (n = 340,000); AID 485344; in the data active means inhibition above about 30%; inactive means below that, where a call was filed
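Tetracycline-induced HEK293 T-REx cells expressing D2 force-coupled to calcium signalling were dye-loaded, exposed to compound for 180 s, then challenged with an EC80 of dopamine; calcium flux was followed kinetically for a further 180 s.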
D2 ag-1 = activates the human D2 dopamine receptor. actives 0.084% (n = 360,000). activation, % (test concentration not listed). DiscoveRx PathHunter D2 beta-arrestin, luminescence, 90 min; 100% = 57 uM dopamine signal; in the data active means activation above about 40%; inconclusive means between about 15% and that limit
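Agonist mode: compounds alone added to overnight-plated D2 PathHunter cells for 90 min at 37 C, with 57 uM final dopamine (EC100) defining full response. Beta-arrestin recruitment detected by chemiluminescent reagent, read after 1 h at ambient temperature.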
D2 PAM-2 = potentiates the human D2 dopamine receptor allosterically; DiscoveRx D2 beta-arrestin cells, luminescence, 90 min; 100% = 57 uM dopamine signal; P14416; potentiation, % (no concentration beside the values); actives 0.23% (n = 360,000); in the data active means potentiation above about 50%; inconclusive means mostly about 30% to 49%
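PathHunter D2 cells, attached overnight at 37 deg C, received compound in DMSO plus dopamine at EC20 (50 nM final) for 90 min at 37 deg C. Beta-arrestin recruitment was read as luminescence after 1 h with detection reagent at ambient temperature.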
D2 ag-2 = D2 dopamine receptor (human) agonism; activation, % at 2 µM; P14416; HEK293 T-REx D2 cells, calcium flux agonist mode; actives 0.53% (n = 340,000);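 active means activation over 3 SD above normal in the single-dose calcium agonist read, cut at about 30% in these data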
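Tetracycline-induced HEK293 T-REx cells with force-coupled D2 receptor, plated overnight at 30 C, loaded with no-wash calcium dye. After a 10 s baseline, compound was pin-added and calcium flux read kinetically for 180 s; calcium rises flagged agonists.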
D3 ag = D3 receptor agonism confirmed, beta-arrestin readout | shares compounds with D2 ag-2 | DiscoveRx D3 beta-arrestin cells, luminescence, 90 min | Potency, µM (doses to about 76.9 µM), usual class: activators | actives 4% (n = 2,300); further: nearly all actives have a fitted effect of over 70% in size
D2 ag-3 = activates human D2 dopamine receptor in D3 counterscreen. shares compounds with D2 ag-2. DiscoveRx PathHunter D2 beta-arrestin, luminescence, 90 min; response scale: percent relative to full dopamine signal. Potency, µM (titrated, usually from 76.9 µM), hits mostly activators. actives 5.9% (n = 2,300). AID 720507; further: nearly all actives have a fitted effect of over 70% in size
A number is an active result; n = inactive; u = inconclusive; x = no result shown. Unless noted, the call rests on the fitted dose curve; in most records, active means well fitted activation curve with a large enough effect; inconclusive means small, poorly fitted or top-dose-only effect; inactive means flat fitted curve, though single readings scatter.

SMILES | D2 PAM-1 | D2 antag | D2 ag-1 | D2 PAM-2 | D2 ag-2 | D3 ag | D2 ag-3
Cc1c(C(=O)NC2CCC(C)CC2)oc2ccccc12 (stereo not given) | n | n | n | n | 42.6 | n | n
COc1cc(C)ccc1OCCn1c(-c2ccc(Cl)cc2)nc2ccccc2c1=O | n | x | x | x | n | x | x
CCOC(=O)C1CCCN(C(=O)c2ccc3c(c2)N(Cc2ccc(Cl)cc2)C(=O)c2ccccc2S3=O)C1 (stereo not given) | n | x | x | x | x | x | x
CC1=C(C(=O)N2CCN(c3cccc(Cl)c3)CC2)C2(CCCCC2)OC1=O | n | x | x | x | n | x | x
CCN(CC)S(=O)(=O)c1ccc(C)c(NC(=O)CN(C)C)c1 | n | n | n | n | n | x | x
Cc1ccccc1Cn1ccn(-c2ccc(F)c(F)c2)c(=O)c1=O | n | x | x | x | n | x | x
COc1ccc(C2C(C(=O)O)CCC(=O)N2c2ccc(OC)cc2)cc1 (stereo not given) | n | n | n | n | n | x | x
CC(=O)Nc1cccc(-c2nnc(SCC(=O)c3cc([N+](=O)[O-])ccc3Cl)o2)c1 | n | x | x | x | x | x | x
CC1CCN(S(=O)(=O)c2ccc3c(c2)N(CC(=O)NC(C)C)C(=O)CS3)CC1 | n | x | x | x | n | x | x
Cc1cc(OCc2cc(C(=O)N3CCC(Oc4cccnc4)CC3)no2)cc(C)c1Cl | n | n | n | n | 51 | n | u
Cc1cccc(Cn2c(=O)n(-c3cc(C)cc(C)c3)c(=O)c3oc4ccccc4c32)c1 | n | x | x | x | n | x | x
CCc1cc(C(=O)NNC(=O)CCN2CCN(c3ccccc3)CC2)sc1C | n | 66.4 | n | n | 79.7 | u | u
CCCCn1cc(S(=O)(=O)c2ccc(C)c(C)c2)c(=O)c2cc(F)c(N(CC)CC)cc21 | n | x | x | x | n | x | x
C=CCn1c(SCC(=O)Nc2cc(C)on2)nc2sc(C)c(C)c2c1=O | x | x | n | n | x | x | x
Cc1ccc(C)c(NC(=O)CSc2nnc(CNC(=O)c3ccccc3)n2-c2ccccc2)c1 | n | x | x | x | n | x | x
COc1ccc(C(=O)NCN2CCN(c3ccccc3)CC2)cc1OC | n | n | n | n | 64 | n | n
CCOC(=O)c1[nH]c(C)c(C(=O)N2CCN(c3ccccc3)CC2)c1C | n | n | n | n | 31 | n | n
O=C(CN1CCN(c2ccccc2)CC1)Nc1ccc(-n2cnnn2)cc1 | n | 51 | n | n | 69 | u | u
CC1=C(C(=O)Nc2ccccc2)C(c2ccccn2)n2nc(SCc3ccccc3)nc2N1 (stereo not given) | n | x | x | x | n | x | x
CC(=O)c1ccc(NC(=O)CN2CCN(c3ccccc3)CC2)cc1 | n | 37 | u | n | 83 | u | u
O=C(NCCc1ccccc1)c1ccc(CS(=O)(=O)c2ccc(Br)cc2)o1 | n | n | n | n | n | x | x
Cc1cccc(Nc2nc(N)nc(CN3CCN(c4ccccc4)CC3)n2)c1 | n | 50.8 | u | u | 70.6 | n | u
O=C(CN1C(=O)CCc2cc(S(=O)(=O)N3CCOCC3)ccc21)NCc1ccccc1Cl | n | x | x | x | n | x | x
Cc1ccc(Nc2nnc(SC(C)C(=O)NCC3CCCO3)s2)cc1C (stereo not given) | n | n | n | n | n | x | x
COc1ccc2c(c1)c1c(c(=O)n(-c3ccc(OC)c(OC)c3)c(=O)n1CC(=O)N1CCCC1)n2C | n | x | x | x | n | x | x
COc1ccc(C(=O)N/N=C/c2cn[nH]c2-c2ccc(OC)cc2OC)cc1 | n | n | n | n | n | x | x
CCn1c(/C=C/N(C(C)=O)c2ccccc2)[n+](CC)c2ccc(Cl)cc21 | n | n | n | n | n | x | x
Cc1nnc(SC(C)C(=O)Nc2ccc3ccccc3c2)[nH]c1=O (stereo not given) | x | n | n | n | n | x | x
CCN(CC)S(=O)(=O)c1ccc(C)c(NC(=O)CNCc2ccccc2OC)c1 | n | 96 | u | n | 82 | u | u
